Experimental data as given in PubChem BioAssay (NCATS).
Results filed as inconclusive are left out. The source made the active and inactive calls. The call rests on the fitted dose curve; in most records, active means well fitted inhibition curve with a large enough effect; inconclusive means small, poorly fitted or top-dose-only effect; inactive means flat fitted curve, though single readings scatter. *1 amine or outer side, *2 acyl side, *3 side chain or, on linkers, in order; H or OH if unused. Where a SMILES comes first, the peptide text is derived from it. Bridges are numbered along the chain shown (N, C = ends). [ ]: non-standard residue; d: D form. The star is where a group is joined. ξ: configuration not given here. ξhTyr(3S-OH,4S-OH,3'-OSO3H) = NC(C(=O)O)[C@H](O)[C@@H](O)c1ccc(O)c(OS(=O)(=O)O)c1; Orn(4R-OH,5R-OH) = O=C([C@H](C[C@@H](O)[C@@H](O)N[*:3])N[*:1])[*:2]; X2 = CCCCCOc1ccc(-c2cc(-c3ccc(C(=O)*)cc3)no2)cc1; X3 = C[C@H]1CN([*:1])C(C(=O)[*:2])[C@H]1O; ξGln(3R-OH) = NC(=O)C[C@@H](O)C(N)C(=O)O; ξPro(4R-OH) = O=C(O)C1C[C@@H](O)CN1; ξThr(3R) = C[C@@H](O)C(N)C(=O)O

Assay: P-glycoprotein substrates identified in KB-8-5-11 adenocarcinoma cell line, qHTS therapeutic library screen (AID 1346987); further: nearly all actives have a fitted effect of over 65% in size
Conditions: KB-8-5-11 (P-gp overexpressing) viability, CellTiter-Glo, 72 h; series mostly up to 44.5 µM; activity change, negative = cytotoxicity: at the top concentration
Procedure, shortened: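 KB-8-5-11, a colchicine-selected P-gp-overexpressing KB-3-1 subline, was grown without colchicine for the assay. Cells were seeded at 500 cells/well, dosed in concentration-response and incubated 72 h at 37 degree C, 5% CO2. Viability was read by CellTiter-Glo luminescence.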
On the % scale 0 is the no-effect control and ±100 the full control effect.

SMILES	activity change, negative = cytotoxicity	outcome
COc1cc(Nc2ccc([N+](=O)[O-])cc2C(=O)O)cc2ccccc12	-8.91% (inactive)	
CC1(C)CC[C@]2(C(=O)O)CC[C@]3(C)C(=CCC4[C@@]5(C)C[C@@H](O)[C@H](O)[C@@](C)(CO)C5CC[C@]43C)C2C1 (some centres undefined)	0.917% [at 17.3 µM] (inactive)	
CCCCCOc1ccc(-c2cc(-c3ccc(C(=O)N[C@H]4C[C@@H](O)[C@@H](O)NC(=O)C5[C@@H](O)[C@@H](C)CN5C(=O)C([C@H](O)CC(N)=O)NC(=O)C([C@H](O)[C@@H](O)c5ccc(O)c(OS(=O)(=O)O)c5)NC(=O)C5C[C@@H](O)CN5C(=O)C([C@@H](C)O)NC4=O)cc3)no2)cc1 (stereo partly drawn) (X2-[Orn(4R-OH,5R-OH)][ξThr(3R)][ξPro(4R-OH)][ξhTyr(3S-OH,4S-OH,3'-OSO3H)][ξGln(3R-OH)][X3]; lactam 1-C)		inactive [at 17.3 µM]
Cc1ccc2[nH]c(=O)c(C3=NN(C(=O)CCC(=O)O)C(c4ccc(Br)cc4)C3)c(-c3ccccc3)c2c1 (centres undefined)		inactive
C[C@H]1CC[C@H]2[C@@H](C=C[C@@](C)(O)[C@]2(C)C(=O)CCO)C1	5.93% (inactive)	
COc1cc(/C=C/c2ccccc2)c(C(=O)O)c(O)c1CC=C(C)C	-16.4% (inactive)	
O=C(OCc1ccccc1O[C@@H]1O[C@H](CO)[C@@H](O)[C@H](O)[C@H]1O)C1(O)C=CCCC1O (some centres undefined)	8.75% [at 17.3 µM] (inactive)	
C=C1C(O)C(OC(=O)c2ccccc2)C2C(C)(C(=O)O)CCCC2(C)C1CC/C(C)=C\CO (centres undefined)	5.05% [at 17.3 µM] (inactive)	
COc1cc2c(c(O)c1OC/C=C(\C)CC/C=C(/C)CCC=C(C)C)CN(C(CCC(=O)O)C(=O)O)C2=O (centres undefined)		inactive [at 17.3 µM]
